Screens from PubChem BioAssay.
C8 TRAIL sens: caspase-8 TRAIL sensitization | 1% of 360,000 active | inhibition (viability loss, TRAIL sensitization), % at 10 µM | NB7+C8 cells + TRAIL, ATPlite viability luminescence;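 active = compounds causing at least 50% loss of cell viability in the single-dose screen, relative to plate controls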
SENP8 block-1: inhibitors of human SENP8 protease; 0.64% of 360,000 active; recombinant SENP8, Nedd8 substrate fluorescence; inhibition, % at 20 µM; AID 602440; in the data active = inhibition mostly above about 40%, no sharp cut-off; inactive = mostly below about 27%
PPC-1+TRAIL kill: PPC-1 cancer cell killing with TRAIL present | PPC-1 cells + TRAIL, ATPLite viability luminescence | cell killing (% activity), % at 4 µM or 5 µM | 0.41% of 220,000 active;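 active = cell killing above 50% in the first pass at 4 µM, then a duplicate retest at 5 µM averaging 50% or more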;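 also: plate controls were cells with TRAIL plus DMSO for no effect and medium-only wells lacking cells for full effect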
SENP7 inh: SENP7 protease inhibition | Q9BQF6 | 1.5% of 330,000 active | recombinant SENP7, Z-RLRGG-aminoluciferin luminescence, 40 min | inhibition, % at 5 µM;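 active = inhibition above about 50% at the single test dose, limit read from the data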;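 also: plate controls were DMSO with enzyme for no effect and no enzyme buffer wells for full effect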
SENP8 block-2: inhibitors of human SENP8 protease; Q96LD8; purified SENP8, Z-RLRGG-aminoluciferin cleavage, luminescence; inhibition, % at 10 µM; 1.2% of 330,000 active; AID 2540; in the data active = inhibition above about 50%
SENP6 inh: blocks the human protease SENP6; AID 2599; inhibition, % at 10 µM; Recombinant SENP6 catalytic domain, aminoluciferin luminescence; Q9GZR1; 1.8% of 330,000 active;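 active = inhibition above about 50% at the single tested dose, limit read from the data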;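 also: plate controls were DMSO wells with enzyme for no effect and DMSO wells lacking enzyme for full effect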
Target sequence (Q9GZR1 628-1112 limits assumed): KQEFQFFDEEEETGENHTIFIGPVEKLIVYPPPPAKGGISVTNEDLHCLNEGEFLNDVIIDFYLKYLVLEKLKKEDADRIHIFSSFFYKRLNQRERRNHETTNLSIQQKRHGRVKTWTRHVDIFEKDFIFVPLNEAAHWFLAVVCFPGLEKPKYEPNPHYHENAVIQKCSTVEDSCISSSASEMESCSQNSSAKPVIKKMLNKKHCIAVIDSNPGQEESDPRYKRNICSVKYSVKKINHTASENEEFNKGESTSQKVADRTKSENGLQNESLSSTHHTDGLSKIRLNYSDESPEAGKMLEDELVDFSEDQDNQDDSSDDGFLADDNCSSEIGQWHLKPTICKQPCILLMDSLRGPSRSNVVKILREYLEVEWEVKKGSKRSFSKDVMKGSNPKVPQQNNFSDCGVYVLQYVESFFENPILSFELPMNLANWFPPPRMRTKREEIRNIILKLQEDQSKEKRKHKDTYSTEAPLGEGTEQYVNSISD
SENP8 conf: confirmation of human SENP8 protease inhibitors; shares compounds with SENP7 inh; Recombinant SENP8, Z-RLRGG-aminoluciferin luminescence, 60 min; inhibition, % at 12.5 µM; 40% of 6,200 active; AID 488912;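 active = mean inhibition across replicates above about 50%, limit read from the data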
SENP6 conf: human SENP6 inhibition, confirmed; shares compounds with SENP7 inh; recombinant SENP6, Z-RLRGG-aminoluciferin luminescence; inhibition, % at 12.5 µM; 58% of 6,200 active
SENP7 conf: confirmation of human SENP7 protease inhibitors | inhibition, % at 12.5 µM | shares compounds with SENP7 inh | recombinant SENP7, Z-RLRGG-aminoluciferin luminescence, 40 min | AID 488917 | 69% of 6,200 active
Casp3 select: caspase-3 inhibition (SENP selectivity assay); 60% of 6,200 active; purified caspase-3, Z-DEVD-aminoluciferin luminescence, 60 min; shares compounds with SENP7 inh; inhibition, % at 12.5 µM;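 active = mean inhibition above about 50%, limit read from the data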;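 also: plate controls were enzyme with DMSO for no effect and wells without caspase-3 for full effect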
Luc interf: luminescence interference (SENP counter-screen). shares compounds with SENP7 inh. Pre-incubated SENP8/Z-RLRGG-aminoluciferin, luciferase luminescence interference. inhibition, % at 12.5 µM. 39% of 6,200 active. AID 488919;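 active = mean inhibition above about 50% when retested at one dose, limit read from the data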;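 also: plate controls were DMSO wells with completed reaction for no effect and substrate without enzyme for full effect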
Numbers without * were called inactive; . = no result shown. The list is not random: actives were taken first. Their share in the collection is about 3%.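 The calls were made as follows, unless noted: active = mean inhibition above about 50% in the one-dose retest (limit read from the data); inactive = the rest.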

SMILES	C8 TRAIL sens	SENP8 block-1	PPC-1+TRAIL kill	SENP7 inh	SENP8 block-2	SENP6 inh	SENP8 conf	SENP6 conf	SENP7 conf	Casp3 select	Luc interf
Cc1ccc(N(C)C(=O)CN(C)S(=O)(=O)c2ccc3c(c2)n(C)c(=O)c(=O)n3C)cc1	-3	-30	.	-10	-9	-31	.	.	.	.	.
CC(=O)Nc1nc2ccc(-c3nc4ccccc4o3)cc2s1	5	-495	15	64*	24	-2	20	16	20	12	-3
CCc1cccc(NC(=S)Nc2cccc3ccccc23)c1	-1	-392	.	27	43	78*	12	8	1	-2	-3
Fc1ccc(-c2nc3n(n2)Cc2ccccc2-3)cc1	57*	19	2	99*	95*	100*	93*	98*	102*	98*	64*
CCOc1ccc(NC(=O)CCC(=O)N/N=C2\CCCc3ccccc32)cc1	17	7	.	7	-14	-7	.	.	.	.	.
O=S(=O)(c1ccc(S(=O)(=O)N2CCC(O)CC2)cc1)N1CCCC1	-33	8	.	-3	4	-11	.	.	.	.	.
CC(=O)N1CCn2c3c(c4cc(C)ccc42)CCCC31 (stereo not drawn)	8	-56	14	-1	3	-14	.	.	.	.	.
Cn1cccc1/C=C1\SC(=Nc2ccc(O)cc2)NC1=O	4	14	1	4	-11	0	.	.	.	.	.
C=CCOc1cccc(/C=C/c2nc3ccccc3c(=O)[nH]2)c1	57*	-35	.	82*	28	37	-10	4	12	17	13
CCOC(=O)C1(C)CCCN(C(=O)c2ccc3c(c2)CCO3)C1 (stereo not drawn)	-16	8	.	.	.	.	.	.	.	.	.
Cn1sc(NC(=O)c2ccc(Cl)cc2)nc1=O	50*	18	25	81*	67*	-7	49	37	69*	53*	52*
O=C(CN1CCN(Cc2ccccc2)CC1)N/N=C/c1ccccc1F	-6	15	-9	-4	-2	-12	.	.	.	.	.
COC(=O)c1ccc(NC(=O)Nc2ccc(F)cc2)cc1	14	6	27	49	46	68*	42	42	80*	48	62*
CC(C)(O)C#Cc1ccc(N2C(c3ccsc3)=Cc3ccc(F)cc3C2c2c[nH]c3ccccc23)cc1 (stereo not drawn)	-18	-395	.	.	.	.	.	.	.	.	.
Cc1nc(NC(=O)c2csc3ccccc23)sc1C	-10	-4	-14	77*	50*	69*	17	73*	95*	51*	22
NC(=O)CSc1nnc2sc3ccccc3n12	1	18	-1	8	5	12	.	.	.	.	.
CC(=O)c1c(C)[nH]c(C(=O)OCC(=O)c2ccc3c(c2)NC(=O)CO3)c1C	3	-8	.	6	10	-15	.	.	.	.	.
COc1cccc(-c2csc(N3CCN(CC(=O)NNC(=O)c4ccc(Br)cc4)CC3)n2)c1	-2	5	2	101*	2	-3	-8	-5	3	2	-6
COc1ccc(Nc2cccccc2=O)cc1	0	20	7	-4	-3	2	.	.	.	.	.
Cn1cccc1/C=N/NC(=O)c1cc2ccccc2cc1O	4	-207	.	48	49	59*	56*	54*	84*	68*	2
Cc1cccc(C(=O)Nc2nc3ccc(S(C)(=O)=O)cc3s2)c1	27	-81	.	74*	63*	75*	7	42	88*	78*	-2
CC(=O)Nc1cc(-c2cccc(C(=O)N(C)C)c2)cn2c(-c3ccc(C(C)=O)cc3)cnc12	10	-493	.	.	.	.	.	.	.	.	.
